Pf Dd2 inh: qHTS Primary assay for Inhibitors of Plasmodium falciparum Dd2 growth in vitro; 4.3% of 120,000 active; Potency, µM (titrated, usually from 28.9 µM), usual class: inhibitors; P. falciparum Dd2 growth, SYBR Green, 72 h; active = well fitted inhibition curve with a large enough effect; also: nearly all actives have a fitted effect of over 65% in size
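Infected erythrocytes (Dd2, 0.3% parasitemia, 2.5% hematocrit final) are added to compound in RPMI-1640/Albumax II medium, grown 72 h at 37C in low oxygen, then lysed with saponin/Triton-X containing SYBR Green and read by fluorescence.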
Numbers stand for hits; - = inactive; [ ] = dose if it differs, or a comment. Only a selection was taken, and hits are over-represented in it overall.

SMILES	Pf Dd2 inh
O=C(NCc1cccc(Cl)c1)c1cc2c(s1)CCN(C(=O)c1ccccc1)C2	10µM
Cn1nccc1C(=O)N1CC(COc2ccccc2)C2(C1)CN(c1ccccc1)C2 (configuration not stated)	-
COc1ccccc1CCC(=O)NCc1nnc2ccc(-c3ccc(C)c(C)c3)nn12	-
O=C(NCc1nnc2ccc(-c3ccccc3)nn12)c1ccccc1F	-
O=C(NC1C[C@H]2CC[C@@H](C1)N2C(=O)COc1ccc(Cl)cc1)c1ccncc1 (some centres not stated)	-
O=C1NCC2(CCN(Cc3ccc(C(F)(F)F)cc3)CC2)Oc2ccccc21	-
Cn1cccc1C(=O)NC[C@H]1O[C@@H](CO)[C@@H](O)[C@H]1N1CCOCC1	-
CC(C)n1c(C2CCN(C(=O)CCc3nc4ccccc4s3)CC2)nn(C)c1=O	-
COc1ccc(CN2C(=O)COC[C@H]2C(=O)NCc2ccc(Cl)cc2)cc1OC	-
COc1ccc([C@H]2C[C@@H](O)[C@@H](O)[C@@H]2NCc2cccc(C#N)c2)cc1	-
O=C(Cc1c[nH]c2ccccc12)N1CCC(Oc2ccc(-c3noc(C4CC4)n3)cc2)C1 (configuration not stated)	-[5.79 µM]
NC(=O)c1ccc(OC2CCN(Cc3ccccn3)C2)nc1 (configuration not stated)	-
O=C(c1ccc(-n2cnnn2)cc1O)N1CCCC(CCc2ccc(F)cc2)C1 (configuration not stated)	13µM
CC(C)c1noc(C2CCCN(C(=O)CCCc3ccccc3)CCC(=O)NCC2)n1 (configuration not stated)	-
CN(C)c1nccnc1OC1CCN(C(=O)c2ccccc2)C1 (configuration not stated)	-
CSc1ccc(-c2ccc(=O)n3c2[C@@H]2C[C@@H](CN(S(=O)(=O)c4cccs4)C2)C3)cc1	8.9µM
CS(=O)(=O)NC1CCN(c2nc(-c3cccnc3)nc3c2CNC3)CC1	-
Cc1cnc(C(=O)NCC2CCCCC(=O)N2)cn1 (configuration not stated)	-
CC1=C[C@@H](CNC(=O)C2CCCCC2)[C@H](C(C)C)C[C@H]1Cc1nc2ccccc2n1C	10µM
Cc1noc(-c2cccc(OC3CN(C(=O)c4sccc4C)C3)c2)n1	-[5.79 µM]
CCn1ncc(CN2CCCN(S(C)(=O)=O)C(c3ccccc3)CC(=O)NCC2)c1C (configuration not stated)	-
COc1ccc(CC(=O)Nc2sc3c(c2C(=O)Nc2ccc(C)cc2)CCCCC3)cc1	-
O=C(CSc1nc(=O)[nH]c2c1CCC2)NCc1ccccc1	-
COc1ccc(C(C)NC(=O)c2noc(-c3ccc4c(c3)OCO4)n2)cc1 (configuration not stated)	-
CC(C)NC(=O)N1CCCCCNC(=O)CC1c1ccccc1 (configuration not stated)	-
SMILES	Pf Dd2 inh
c1cncc(-c2nc3c(c(NCc4ccccc4-n4ccnc4)n2)CNC3)c1	-
CC1=C[C@@H](CNC(=O)C2CC2)[C@H](C(C)C)C[C@H]1CC(=O)N1CCOCC1	-
COc1ccc(-c2cccc(CCOc3cnc4c(ccn4CC(=O)O)c3)c2)c(C)c1	-
CC1=C(C(=O)OCc2ccc(C)cc2)C(c2ccccc2C(F)(F)F)CC(=O)N1 (configuration not stated)	5.6µM
CCc1ccc2c(c1)NC(c1ccc(C)cc1)=NC(c1cccs1)=N2	13µM
N#Cc1cccc(C(=O)N2CCC(C(=O)N3CCCCCCNC(=O)CC3)CC2)c1	-
O=C(N1CCCCC1)N1CCCC1c1nnc2n1CCNC2 (configuration not stated)	-
CS(=O)(=O)N1CCCN(Cc2cn[nH]c2-c2ccc(F)cc2)CCNC(=O)CC1c1ccccc1 (configuration not stated)	-
CC1=C[C@@H](CNC(=O)Cn2cnnn2)[C@H](C(C)C)C[C@H]1Cc1nc2ccccc2[nH]1	-
O=C(c1cccc(F)c1)N1CCCC1c1nc(C2CCOCC2)no1 (configuration not stated)	-
O=C(Cn1c(=O)n(Cc2ccc(C(=O)NCc3ccc4c(c3)OCO4)cc2)c(=O)c2ccccc21)Nc1ccccc1F	-
Cc1cc(-c2ccc(C)c(S(=O)(=O)NC3CCCCC3)c2)on1	-
CC(C)(C)c1cccc(CN2CCC3(CCNCC3)C2)c1O	10µM
Cc1ccc2nc(-c3cccc(Cl)c3)c(Nc3ccc4c(c3)OCO4)n2c1	-
Cc1ccc(NC(=O)c2ccc3c(c2)N(C)C2CCCCCN2C3=O)c(F)c1 (configuration not stated)	-
Cc1nc(-c2ccc(F)cc2)cc([C@H]2CN3CC[C@H]2C[C@@H]3CNC(=O)Nc2cccc(C#N)c2)n1	-
COC(=O)c1ccccc1N(C)S(=O)(=O)c1cc2c3c(c1)CC(=O)N3CCC2	7.94µM
CN1CCN(C(=O)Cc2c[nH]c3ncc(-c4cccc(O)c4)cc23)CC1	-
O=C(CCn1cnnn1)N1CCCC(CCc2cccc(C(F)(F)F)c2)C1 (configuration not stated)	-
CN(Cc1cccnc1)C(=O)[C@H]1CN(Cc2ccccc2)C[C@H]1C(=O)O	-
Cc1cccc2[nH]c(CNC(=O)C3CCC(=O)N(CC4CCCCC4)C3)nc12 (configuration not stated)	-
O=C(Cn1c(=O)n(Cc2nc(-c3ccccc3)no2)c(=O)c2cc3c(cc21)OCO3)Nc1ccc(Cl)cc1	10µM
CN(CC1CCOCC1)C(=O)Nc1ccccc1Br	-
COc1ccc(-c2noc(N3CCC(C(=O)Nc4ccc(F)cc4Cl)CC3)n2)cc1	-
COc1cc2c(cc1OCc1ccccc1)NC(=O)C21CCN(c2ncccn2)CC1	4.5µM
SMILES	Pf Dd2 inh
O=C1CC(c2ccccc2)N(S(=O)(=O)c2ccccc2)CCCCCN1 (configuration not stated)	-
COc1cc2c(cc1OC)CN(C(=O)C[C@@H]1CCNC[C@@H]1Cc1cc(CN3CCCCC3)on1)CC2	-
Cc1ccc(CN2CCC3(CCNCC3)C2)c(Cl)c1Cl	12.6µM
NC1CC(c2cc(NCCN3N=C(c4ccccc4)CCC3=O)ncn2)C1 (configuration not stated)	-
Cc1nn(-c2ccccc2)c(=O)n1CC(=O)NCC1OCCc2ccccc21 (configuration not stated)	-
CN(C)c1cccc(-c2cnc(Nc3cccnc3)c3c2CCO3)c1	13µM
CC(C)CS(=O)(=O)c1ncc(CN(C)Cc2cnn(C)c2)n1Cc1ccccc1	-
c1ccc(-c2cnc(Nc3cncnc3)c3c2CCO3)cc1	-
CNC(=O)c1c(NC(=O)Cc2coc3ccc(OC)cc23)sc2c1CCCC2	-
O=C1CC2CCN(Cc3ccc(F)c(F)c3F)CC2CCN1 (configuration not stated)	-
Cc1ccc(-c2nc3ccccn3c2Nc2ccc3c(c2)OCCO3)s1	-
CN(CC1CCOC1)S(=O)(=O)c1cc(F)cc(F)c1 (configuration not stated)	-[5.79 µM]
COc1ccc(C(=O)N2[C@H]3CC[C@@H]2c2cnc(-c4ccc(F)cc4)nc2C3)cc1F	-
Cc1ccc(NC(=O)C2Cn3cccc3C(=O)N2)cc1F (configuration not stated)	-

Source: PubChem BioAssay (National Center for Advancing Translational Sciences (NCATS))
